Compounds with a hit are over-represented: about 3.5% of the library has one in this group of screens.
14-3-3 Bad PPI = disrupts binding of bovine 14-3-3 zeta to phospho-Bad peptide | P63103 | TR-FRET 14-3-3zeta/Dy647-pBad peptide displacement, 1 h | inhibition, % at 21.7 µM | actives 0.71% (n = 220,000) | AID 781;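 active means inhibition above about 70%, limit read from the data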
Target sequence (P63103 whole entry, looked up): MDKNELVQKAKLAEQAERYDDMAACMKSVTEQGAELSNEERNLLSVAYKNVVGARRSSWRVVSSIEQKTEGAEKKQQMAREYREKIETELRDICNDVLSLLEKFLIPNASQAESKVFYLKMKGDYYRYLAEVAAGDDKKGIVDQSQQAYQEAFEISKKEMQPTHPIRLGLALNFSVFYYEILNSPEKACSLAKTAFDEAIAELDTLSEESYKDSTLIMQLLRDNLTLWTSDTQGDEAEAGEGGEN
Hck-Nef inh = blocks Nef-activated human Hck kinase; inhibition, % at 20 µM; Recombinant Hck-YEEI plus Nef, Z-Lyte FRET kinase assay; AID 463187; actives 0.68% (n = 220,000); P08631;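 active means Hck-Nef kinase inhibition above about 50%, limit read from the data; inactive means inhibition below that limit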
eIF4E 4G PPI = inhibitors of eIF4E and eIF4G interaction in translation initiation. P63073+Q04637. TR-FRET eIF4E-eIF4GI(517-606) binding, 2 h. inhibition, % at 21.7 µM. actives 0.37% (n = 220,000). AID 782;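 active means inhibition above about 30%, limit read from the data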
Mcl1-Bid inh = disrupts binding of human Mcl-1 to Bid peptide; Q07820; inhibition, % at 21.7 µM; actives 0.97% (n = 220,000); TR-FRET Mcl-1/Bid-Dy647 peptide binding, 1536-well;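 active means compounds that cut the binding signal by more than half at the single screening dose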;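 further: His-tagged Mcl-1 with europium anti-His antibody binding Bid BH3 peptide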
Mcl1 Noxa PPI = disrupts binding of human Mcl-1 to Noxa peptide; TR-FRET Mcl-1/Noxa peptide binding, 2 h; AID 1022; inhibition, % at 21.7 µM; actives 1.5% (n = 220,000);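 active means compounds that cut the protein-peptide binding signal by more than 50% relative to plate controls in a single-dose test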;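 further: His-tagged Mcl-1 with rhodamine Noxa BH3 peptide and terbium anti-His antibody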
Bim-Mcl-1 = human Bim-Mcl-1 interaction inhibition; Bead-based flow cytometry, Bim peptide-Mcl-1 binding; Q07820; inhibition, % at 10 µM; actives 0.1% (n = 190,000); in the data active means inhibition above about 40%
Of the large screens only hits and unclear results are named; the others gave an inactive call; ! = not confirmed by another sample.

CC(=O)Nc1ccc(NC(=O)c2ccc(C)c(S(=O)(=O)Nc3cccc(C)c3)c2)cc1	none
O=C(Nc1nc(-c2ccco2)cs1)c1ccccc1	Mcl1 Noxa PPI 54
CCc1ccc2[nH]c(=O)c(CN(Cc3ccccc3)C(=O)Nc3ccccc3OC)cc2c1	none
Cc1ccccc1NC(=S)N(Cc1ccccc1)Cc1cccnc1	none
N/C(=N\N=C\c1cccs1)SC1CC(=O)N(c2cccc([N+](=O)[O-])c2)C1=O (stereo unspecified)	14-3-3 Bad PPI 82
CC(C)c1ccc(-c2nc3c([nH]2)c(=O)n(C)c(=O)n3C)cc1	none
COc1cc(/C=N/N2C(=O)CSC2=S)ccc1O	none
Cc1ccc(Cn2c(SCC(=O)N/N=C/c3ccc(C)o3)nc3ccccc32)cc1	Mcl1-Bid inh 52
C=CCC1(O)CC(c2ccco2)NC(c2ccco2)C1CCC (stereo unspecified)	14-3-3 Bad PPI 79
O=C(N/N=C/c1ccncc1)c1cccc(NC(=O)c2ccccc2Cl)c1	Bim-Mcl-1 42
COc1ccc(NC(=O)c2cc(-c3ccc(C)o3)nc3ccccc23)cc1OC	Mcl1 Noxa PPI 64
CN(C)NC1CCS(=O)(=O)C1 (stereo unspecified)	Mcl1 Noxa PPI 52
O=C(c1cccnc1)N1CCN(c2c(Cl)cccc2[N+](=O)[O-])CC1	none
O=C(Cn1cnc2scc(-c3ccccc3)c2c1=O)NCc1ccco1	Mcl1 Noxa PPI 51
CN(C)/C=C1\C(=O)ON=C1c1ccccc1	none
COc1ccc(CN2CCn3nc(C(=O)NC4CC4)cc3C2=O)cc1	none
O=C(N/N=C/c1ccc(O)c(O)c1O)/C(=C/c1ccc([N+](=O)[O-])cc1)NC(=O)c1ccccc1	Mcl1 Noxa PPI 87
COc1ccc(CCN(C)C(=O)C2CCN(Cc3ccccc3)CC2)cc1OC	none
Cc1ccc(NC(=O)/C(=C\c2ccc([N+](=O)[O-])cc2)NC(=O)c2ccccc2)cc1	none
CCC/C(=N\NC(=O)c1cccc(C)c1)c1ccccc1	none
CCOC(=O)C1=C(O)/C(=C\c2ccc(CNC(=O)C(=O)Nc3ccc(C)c(C)c3)o2)N=C1C	none
CCn1c(SCC(=O)NNC(=O)c2ccc(C)cc2)nnc1-c1ccco1	none
Cc1cc(C(=O)CSc2ccc3c(c2)OCCO3)c(C)n1C1CC1	none
CCCOc1cccc(CN2CCCCC2c2cccnc2)c1 (stereo unspecified)	Mcl1-Bid inh 70
S=C(NC1CCCCC1)N1CCn2cccc2C1c1cccnc1 (stereo unspecified)	Mcl1 Noxa PPI 63.5
CCCCCCNc1nc(Cl)nc(NC(C)(C)CO)n1	none (no result: Bim-Mcl-1)
NC(=O)c1ccsc1NC(=O)CSc1nnc(Nc2ccccc2)s1	Mcl1 Noxa PPI 69
COc1ccc2c(N)c(C(=O)NN)[nH]c2c1	Mcl1 Noxa PPI 64 (no result: Bim-Mcl-1)
C=CCSC1=N/C(=C/c2ccsc2)C(=O)N1c1ccccc1	none
CCOC(=O)CCNC(C)C1COc2ccccc2O1 (stereo unspecified)	14-3-3 Bad PPI 76.2, Mcl1-Bid inh 56.1
CCCNc1cc(C)oc(=O)c1C(=O)CC	none
CC(C)(C)c1cc(C(c2cccnc2)N2CCN(CCO)CC2)cc(C(C)(C)C)c1O (stereo unspecified)	Mcl1-Bid inh 55
COc1cccc(C(=O)N2CCN(Cc3ccccn3)CC2)c1OC	Mcl1-Bid inh 68
CC1=NN(c2ccccc2)C(=O)/C1=C\c1sccc1C	none (no result: Bim-Mcl-1)
O=S(=O)(Nc1nccs1)c1ccc(Nc2nnc(-c3ccccc3)c3ccccc23)cc1	Mcl1 Noxa PPI 68
CCCCOc1cc(C(=O)NCCN(CC)CC)c2ccccc2n1	eIF4E 4G PPI 74!
COC(=O)c1ccc(Nc2cc(C)nc3ccc(C)cc23)cc1	none (no result: Bim-Mcl-1)
CC(=O)Nc1nonc1-c1nc2ccccc2n1CC1CC1	none
C[C@H](N)C(=O)OCc1ccc([N+](=O)[O-])cc1	none (no result: Bim-Mcl-1)
Cc1ccc(-n2c(C)n[nH]c2=S)cc1C	Mcl1-Bid inh 97.3

Screens deposited in PubChem by several laboratories.
